Most compounds without a hit are left out; they make up all but 1.8% or so of the library.
aDG glyco act – increases alpha dystroglycan glycosylation; Pro5-aDG cells, alpha-DG glycosylation AlphaScreen (IIH6); 0% Pro5, 100% B10-LARGE cell signal; activation, % at 10 µM; 360,000 compounds, 0.22% hits;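 active means activation of at least 8% versus controls, or a plate z-score of at least 8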;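 further: Pro5 are CHO cells carrying HIG-tagged alpha-DG that lacks glycosylation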
SUMO Mot1 rescue – blocks SUMOylation pathway, rescuing yeast Mot1-301 growth. S. cerevisiae Mot1-301 growth rescue, ATP luminescence, 38.5C; percent above DMSO median, 100 means doubled. growth rescue, % at 18.8 µM. 320,000 compounds, 1% hits;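 active means every valid replicate shows activation above 250% relative to neutral control wells; inactive means the rest, any valid replicate at or below 250%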;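 further: OY570 slx delta 5 strain wells were the positive control but not used for scaling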
AI-2 QS modul – modulates the Vibrio harveyi AI-2 quorum sensing system. Vibrio harveyi JMH597 AI-2 luminescence/OD600 ratio, 9 h; active compounds read low; strain lacks LuxN and CqsS sensors; 0 = neutral-control median. activity change, % at 7.5 µM. 300,000 compounds, 0.4% hits; in the data active means activity change below about -75%, passing the limit was not always enough;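 further: luminescence divided by OD600 gain over 9 h not by final OD600 alone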
ARNT-TACC3 inh – ARNT/TACC3 interaction disruption. AlphaScreen His-ARNT PAS-B/GST-TACC3 binding, luminescence; TACC3 fragment carries E629A point mutation. 390,000 compounds, 0.66% hits. AID 623870. inhibition, % at 9.99 µM;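 active means mean inhibition of replicates at least 50% and at least half of replicates each reaching 50%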;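 further: 0% = complete ARNT plus TACC3 wells and 100% = ARNT alone without TACC3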
A1 inh – inhibitors of the anti-apoptotic protein A1, read as caspase activation; MEF A1-2A-BIM cells, Caspase-Glo 3/7 luminescence, 3 h; percent of clofoctol response, vehicle zero; caspase activation, % (test concentration not listed); 330,000 compounds, 0.066% hits;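 active means over half of replicate activation scores above 10%, or exactly half above 10 with the replicate mean above 10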
aDG glyco conf – confirmation of alpha dystroglycan glycosylation activators | activation, % at 10 µM (by protocol) | Pro5-aDG cells, alpha-DG glycosylation, IIH6 AlphaLISA; scaled to LARGE-overexpressing B10 cells as 100% | 600 compounds, 17% hits | AID 651671 | shares compounds with aDG glyco act;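 active means activation of at least 7% in one or more replicates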;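 further: cells exposed to compound for two days before detection; 0% = DMSO-treated Pro5 cells and 100% = DMSO-treated B10-LARGE cells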
Starred values were filed as active, the others as inactive.

How did CC1CCC2[C@@H](C)C(=O)OC3O[C@]4(C)CCC1C32OO4 (stereo partly specified) do in these assays?
aDG glyco act: 2.6*; SUMO Mot1 rescue: 41.7; AI-2 QS modul: 33.8; ARNT-TACC3 inh: -2.5; A1 inh: 0.6; aDG glyco conf: -0.2

Results for O=C1NC(=S)NC(=O)C1C1CCCCC1 ?
aDG glyco act: -0.2; SUMO Mot1 rescue: 137.2; AI-2 QS modul: 23.3; ARNT-TACC3 inh: 5.8; A1 inh: 0.3

What do the screens show for `CCC1(c2ccc(N)cc2)CCC(=O)NC1=O` (stereo unspecified)?
aDG glyco act: 11.8*; SUMO Mot1 rescue: -7.8; AI-2 QS modul: 22.6; ARNT-TACC3 inh: -2.5; A1 inh: -0.1; aDG glyco conf: -1.0

Results for O=C1C(Cc2cnc[nH]2)NC(=S)N1c1ccccc1 (stereo unspecified) ?
aDG glyco act: -0.1; SUMO Mot1 rescue: 71.3; AI-2 QS modul: 11.0; ARNT-TACC3 inh: 8.1; A1 inh: 0.5

What do the screens show for `COC(=O)C1=C(c2ccc3ccccc3c2)C[C@@H]2CC[C@H]1N2C(=O)NC1CCCCC1`?
aDG glyco act: 0.5; SUMO Mot1 rescue: 22.6; ARNT-TACC3 inh: 7.0; A1 inh: 1.4

Source: PubChem (several laboratories)
